Results filed as inconclusive are left out. Calls of active or inactive are those of the source. The calls were made as follows, unless noted: active = hit-call score of the fitted dose curve at least 0.9, where 1 is the maximum; inconclusive = response in the unintended direction; inactive = score below 0.9.

Tested on in one assay: not listed separately
Kind of assay: IUF_NPC1_cytotoxicity_72hr: Cytotoxicity Assessment at 72 hours in the Leibniz Research Institute for Environmental Medicine (IUF) Neural Progenitor Cell Proliferation Assay (NPC1) (AID 2284332).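 Also: rising LDH signal means more cytotoxicity.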
Settings: not given
In outline: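 Human fetal neural progenitor spheres (0.3 mm) in EGF/FGF proliferation medium, 37C, exposed 72 h without renewal. LDH release in supernatant read by resorufin fluorescence; gain of signal scored relative to dynamic range.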
Turning to `OC[C@@H](O)[C@@H](O)[C@H](O)[C@H](O)CO`, the result was inactive.
On the same count and under the same terms, under `C[Si]1(C)O[Si](C)(C)O[Si](C)(C)O[Si](C)(C)O1` stands “inactive”; under `CC(=O)Oc1ccccc1C(=O)O`, “inactive”.

Tested on in a further assay: not listed separately
Kind of assay: VALA_TUBIPS_Antagonist_CellCount: Viability Assessment in the VALA Sciences human iPS-derived Endothelial Tubule Formation (TUBIPS) Antagonism Assay (AID 2284335).
Settings: not given
As for the experimental part:
(§1) VALA_TUBIPS_Agonist is a cell-based, multiplexed assay that uses human iPS-derived endothelial cells (iPSC). Measurements were taken 72 hours after chemical dosing in a 96-well plate.VALA_TUBIPS_Antagonist_CellCount is the one of two assay components measured from the VALA_TUBIPS_Antagonist assay. It is designed to make measurements of viability, a form of viability reporter, as detected with fluorescence intensity signals by HCS Fluorescent Imaging technology. Data from the assay component VALA_TUBIPS_Antagonist_CellCount was analyzed at the endpoint, VALA_TUBIPS_Antagonist_CellCount, in the positive analysis fitting direction relative to DMSO as the negative control and baseline of activity. Using a type of viability reporter, loss-of-signal activity can be used to understand viability. To generalize the intended target to other relatable targets, this assay endpoint is annotated to the cell cycle intended target family, where the subfamily is cell count.
(§2) […]
In the case of `O=c1c(O)c(-c2ccc(O)c(O)c2)oc2cc(O)cc(O)c12`, the call was inactive.
In the case of `OC[C@@H](O)[C@@H](O)[C@H](O)[C@H](O)CO`, the call was inactive.
Still for that read-out and setting: next, `CCCCC(CC)COC(=O)CC(C(=O)OCC(CC)CCCC)S(=O)(=O)O` (stereo not given): “inactive”; `Oc1ccc2ccccc2c1N=Nc1ccccc1`: “inactive”; `COC(=O)c1ccc(O)cc1`: “inactive”.

Tested on in a further assay: not listed separately
Kind of assay: VALA_MIGHUV1_ScratchOnly_WoundArea: VALA Sciences human Umbilical Vein Endothelial Cell Migration (MIGHUV) Assay, Area of Scratch Wound Inhibited Recovery (AID 2284336).
Settings: not given
In outline: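 HUVEC monolayers (9000 cells/well) were scratched after 24 h, dosed within 30 min (six concentrations, triplicate, 0.1% DMSO), allowed 24 h recovery, then fixed. Hoechst-stained nuclei in the wound imaged; cytochalasin D as reference.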
Take `O=c1c(O)c(-c2ccc(O)c(O)c2)oc2cc(O)cc(O)c12`: the call was inactive.
In the case of `CCCCC(CC)COC(=O)CC(C(=O)OCC(CC)CCCC)S(=O)(=O)O` (stereo not given), the AC50 (commonly the concentration giving half of the maximal activity seen) was 74.5 µM (active).
As for `Oc1ccc2ccccc2c1N=Nc1ccccc1`, the call was inactive.
With `Cc1cc(NC(=O)C(=O)O)cc(C)c1Oc1ccc(O)c2c1CCC2`, the compound was classed as inactive.
For the compound `CCCc1cc(=O)[nH]c(=S)[nH]1`, the call was inactive.

Tested on in another assay: not listed separately
Kind of assay: VALA_TUBHUV_Agonist_TubuleLength: VALA Sciences human Umbilical Vein Endothelial Tubule Formation (TUBHUV) Agonism Assay (AID 2284337).
Settings: not given
The method in brief:
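HUVEC co-cultured with fibroblasts (1:3) 3 days in 10 ng/ml VEGF, then 3 days with compound plus VEGF; 0.1 % DMSO neutral control. Fixed, nuclear and CD31 stained; tubule length by fluorescence imaging.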
Turning to `O=c1c(O)c(-c2ccc(O)c(O)c2)oc2cc(O)cc(O)c12`, the outcome was inactive.
Still for that read-out and setting: under `OC[C@@H](O)[C@@H](O)[C@H](O)[C@H](O)CO` stands “inactive”.
As to `CCCCC(CC)COC(=O)CC(C(=O)OCC(CC)CCCC)S(=O)(=O)O` (stereo not given), the AC50 is 14.9 µM (active).
As to `Oc1ccc2ccccc2c1N=Nc1ccccc1`, the call was inactive.
For the compound `CCCc1cc(=O)[nH]c(=S)[nH]1`, the outcome was inactive.

Tested on in the next assay: not listed separately
Kind of assay: VALA_TUBIPS_Agonist_CellCount: Viability Assessment in the VALA Sciences human iPS-derived Endothelial Tubule Formation (TUBIPS) Agonism Assay (AID 2284338).
Settings: not given
As to the method:
as §1, with “plate.VALA_TUBIPS_Agonist_CellCount” for “plate.VALA_TUBIPS_Antagonist_CellCount”, “VALA_TUBIPS_Agonist” for “VALA_TUBIPS_Antagonist”, “VALA_TUBIPS_Agonist_CellCount” for “VALA_TUBIPS_Antagonist_CellCount”, “VALA_TUBIPS_Agonist_CellCount,” for “VALA_TUBIPS_Antagonist_CellCount,”
as §2
Consider `OC[C@@H](O)[C@@H](O)[C@H](O)[C@H](O)CO`, for which the compound was called inactive.
`CCCCC(CC)COC(=O)CC(C(=O)OCC(CC)CCCC)S(=O)(=O)O` (stereo not given): the AC50 was 77.8 µM (active).
Regarding `Oc1ccc2ccccc2c1N=Nc1ccccc1`, the AC50 is 31.9 µM (active).
As for `Cc1cc(NC(=O)C(=O)O)cc(C)c1Oc1ccc(O)c2c1CCC2`, the result was inactive.
Regarding `COC(=O)c1ccc(O)cc1`, the compound was classed as inactive.
Turning to `CCCc1cc(=O)[nH]c(=S)[nH]1`, the compound was called inactive.

The next assay relates to SRY-box transcription factor 17 (SOX17) Protein Expression, Deisenroth Lab, SOX17 (gene 64321). Kind of assay: CCTE_Deisenroth_DEVTOX-GLR_legacy_Sox17: (Legacy) CCTE's DevTox GLR-Endo Assay Evaluation of SRY-box transcription factor 17 (SOX17) Protein Expression, Deisenroth Lab (AID 2284341; active = hit-call score of the fitted dose curve at least 0.9, where 1 is the maximum; inactive = score below 0.9). The conditions noted are these: actives raise or lower the signal. The method in brief: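 Percent SOX17-positive cells, scored by high-content imaging as mean intensity exceeding pluripotent-control median by 5x BMAD, divided by cell count. Human RUES2-GLR endoderm differentiation, 48 h, two exposures 24 h apart, 1 nM–200 uM; DMSO-referenced bidirectional fitting.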
Take `CC1=C(/C=C/C(C)=C/C=C/C(C)=C/CO)C(C)(C)CCC1`: the AC50 is 33.5 µM (active).
Regarding `COc1cccc2c1C(=O)c1c(O)c3c(c(O)c1C2=O)C[C@@](O)(C(=O)CO)C[C@@H]3O[C@H]1C[C@H](N)[C@H](O)[C@H](C)O1`, the AC50 is 4.93 µM (active).
As to `O=c1[nH]cc(F)c(=O)[nH]1`, the AC50 was 8.47 µM (active).
For the compound `COc1ccc2c(c1)c(CC(=O)O)c(C)n2C(=O)c1ccc(Cl)cc1`, the AC50 was 15.5 µM (active).
As to `CC(=O)Oc1ccccc1C(=O)O`, the compound was called inactive.
The same measure, in the same setting: next, `CCCc1cc(=O)[nH]c(=S)[nH]1`: “inactive”.

(Values after PubChem BioAssay (EPA / NIEHS).)
